Experimental data as given in PubChem BioAssay AID434970 (Sanford-Burnham Center for Chemical Genomics, 2010).
Screen size: about 11,000 compounds; about 310 (2.8%) were called active. Rule as the data show it: active = activity change below about -85%; inactive = the rest. For the sample, actives were picked, then their nearest neighbours and some compounds at random.

Each compound was assayed on intestinal alkaline phosphatase [Mus musculus] (assay: mouse intestinal phosphatase enzyme activation – biochemical, luminescence, single concentration, confirmation (AID 434970)). Conditions: purified mouse IAP, CDP-Star luminescence, 30 min, at 10 µM; activation factor: measured here: IAP activation factor, stronger effect = higher value; activity change, negative = activation: stronger effect = lower value.

SMILES	activation factor	activity change, negative = activation
Cc1cc(NC(=O)c2ccc(C)s2)n(-c2ccccc2)n1	1.01	-0.8% (inactive)
O=C(Nc1cccn(Cc2ccc(F)cc2)c1=O)NC1CCCCC1	0.962	3.75% (inactive)
C[C@H](CO)N1C[C@H](C)[C@H](CN(C)S(=O)(=O)c2ccccc2)Oc2ccc(NC(=O)NC3CCCCC3)cc2CC1=O	1.71	-71.4% (inactive)
Cc1nn(C(C)C)c(C)c1CN1CCC(C(=O)Nc2cccc(-c3cccc(F)c3)c2)CC1	4.89	-389% (active)
Cc1cc(C)cc(NC(=O)Cn2c(-c3ccccc3Cl)nc3ccccc32)c1	2.48	-148% (active)
O=C(NCCCN1CCCCC1)c1ccc2c(=O)n(CCc3ccccc3)c(=O)[nH]c2c1	0.91	9% (inactive)
Cn1nnnc1SCC(=O)Nc1ccc(Oc2ccccc2)cc1	0.952	4.85% (inactive)
O=C(Nc1ccc(S(=O)(=O)N2CCOCC2)cc1)C1CCCCC1	0.984	1.6% (inactive)
CC(C)Oc1ccc(/C=N/NC(=O)C(CSCc2ccccc2)NC(=O)c2ccc([N+](=O)[O-])cc2)cc1 (configuration not stated)	0.941	5.95% (inactive)
c1ccc(-n2nnnc2SCc2cccc3nsnc23)cc1	0.908	9.2% (inactive)
Cc1ccc(SCCNC(=S)Nc2ccc(C)c(C)c2)cc1	1.46	-45.9% (inactive)
Fc1ccc(CNc2nc(-c3ccco3)cc(C(F)(F)F)n2)cc1	0.991	0.9% (inactive)
CCCCOC(=O)C1=C(C)NC2=C(C(=O)CCC2)C1c1cc(OC)ccc1OC (configuration not stated)	1.09	-9.15% (inactive)
N#Cc1nc(COc2ccc(Cl)cc2)oc1N1CCCCCC1	0.964	3.6% (inactive)
Cc1cc(Cl)cc(C)c1OCC(=O)O	1.06	-5.8% (inactive)
COc1ccc(C2CC(c3ccccc3F)=NN2c2ccc(S(N)(=O)=O)cc2)cc1 (configuration not stated)	2.13	-113% (active)
CCn1c(NCc2ccccn2)nc2ccccc21	0.877	12.3% (inactive)
COc1ccc(CN2C3CCCC2CC(NC(=O)Nc2ccccc2)C3)cc1 (configuration not stated)	4.65	-365% (active)
O=C(Nc1cc(Cl)cc(Cl)c1)N1CCCC1	1.62	-62.2% (inactive)
CSc1ccccc1NC(=O)Nc1ccc(F)c(Cl)c1	1.83	-83.2% (inactive)
CCc1cc(Cn2nc(-c3ccccc3)cc2C(=O)NCc2cccs2)on1	1.89	-88.9% (inactive)
CCOc1ccccc1NC(=O)CN1CCC(NC(=O)Nc2ccccc2)CC1	2.99	-199% (active)
CCc1ccc(NC(=O)Nc2cccc(OC)c2)cc1	1.62	-62.5% (inactive)
Cc1noc(C)c1S(=O)(=O)N1CCC(C(=O)NCCN2CCC(C)CC2)CC1	1.01	-1.4% (inactive)
COc1ccc(CN2CC[C@H]3C=CC[C@@H](C(=O)Nc4ccc(Cl)c(C(F)(F)F)c4)[C@H]3C2=O)cc1OC	2.85	-185% (active)
Fc1ccc(OCc2nn3cnnc3s2)cc1	0.923	7.75% (inactive)

SMILES	activation factor	activity change, negative = activation
COc1cc(-c2nnc(COC(=O)CSc3cc(C)c4ccccc4n3)o2)cc(OC)c1OC	0.99	0.95% (inactive)
Cc1cc(C)c2c(n1)nn1c(NCCOCCO)cc(C)nc21	0.968	3.25% (inactive)
COC(=O)c1ccccc1NC(=O)Nc1ccc2c(c1)OCO2	1.08	-8% (inactive)
COc1ccc(CNC(=O)C[C@H]2C[C@H](C(=O)N3CCOCC3)[C@@]3(C)c4[nH]c5cc(CCC(=O)N(C)C)ccc5c4CCN3C2=O)cc1OC	1.08	-8.2% (inactive)
OC(c1cccc(OCc2ccccc2)c1)c1nnc(-c2ccccc2)o1 (configuration not stated)	1.03	-3.4% (inactive)
Cc1cc(C)c(CN2CCN(C(=O)Cn3cnc(C(=O)Nc4ccc(C)c(C)c4)n3)CC2)c(C)c1	1.13	-13.2% (inactive)
O=C(Nc1ccc(Br)cc1)NC1CCCCCCC1	2.74	-174% (active)
Cc1ccc(N2C(=O)c3ccc(C(=O)Nc4cccnc4)cc3C2=O)c(C)c1	0.946	5.45% (inactive)
Cc1cc(C)n2cc(CSc3nnnn3-c3ccccc3)nc2n1	0.946	5.45% (inactive)
C#CCOCCOCCOCCNc1nc(N2CCN(C(=O)CCCCCCCCCCNC(=O)[C@H]([C@@H](C)CC)n3cc(CCCCCN)nn3)CC2)nc(N2CCN(C(=O)CCCCCCCCCCNC(=O)[C@@H]([C@H](C)O)n3cc(C)nn3)CC2)n1	4.1	-310% (active)
C=CCNc1nc(-c2sc(NC(C)=O)nc2C)cs1	0.932	6.75% (inactive)
Cc1ccc(NC(=O)C2CCCNC2=O)nc1 (configuration not stated)	0.929	7.05% (inactive)
CC[C@]12c3[nH]c4ccc(Cl)cc4c3CCN1C(=O)[C@@H](CC(=O)NCC13CC4CC(CC(C4)C1)C3)C[C@@H]2C(=O)N1CCN(C(=O)c2ccco2)CC1	1.1	-9.55% (inactive)
Cc1ccc(SCCCn2cnc3ccccc3c2=O)cc1	0.958	4.25% (inactive)
COc1cccc(CN(CC(=O)NC2CCCC2)C(=O)Cn2nnc(-c3cccs3)n2)c1	1.07	-7.3% (inactive)
Cc1ccc(C)c(CN2CCC(CNC(=O)Nc3ccc(Br)cc3F)CC2)c1	1.55	-54.9% (inactive)
O=C1CC(c2nc3ccccc3[nH]2)CN1c1ccccc1 (configuration not stated)	0.951	4.9% (inactive)
CCOC(=O)C1(C)/C(=N/Nc2ccccc2Cl)C(=O)C(=O)N1c1ccccc1 (configuration not stated)	0.886	11.4% (inactive)
Cc1nnc(SCCC(C)C)[nH]c1=O	1.13	-12.6% (inactive)
Cc1ccc(NC(=O)Nc2cc(S(=O)(=O)N(C)C)ccc2C)cc1	1.84	-83.7% (inactive)
CCCCNC(=O)C(C)N(CCN(C)C)C(=O)CCCN1C(=O)NC(c2ccc(Cl)cc2)C(C(=O)OCc2ccccc2)=C1C (configuration not stated)	1.19	-18.9% (inactive)
COc1ccc(C2=NOC(Cn3nc(-c4ccccc4)cc3C(=O)NCc3ccccc3OC)C2)cc1 (configuration not stated)	1.68	-67.7% (inactive)
Cc1onc(-c2ccccc2Cl)c1C(=O)OCC(=O)c1ccc2c(c1)OCCO2	0.972	2.85% (inactive)
COc1ccc(NC(=O)C2CCN(c3nc(C)cc(C)n3)CC2)cc1	0.96	4.05% (inactive)
Cc1ccc(S(=O)(=O)N2CCN(C(=O)CSc3nc4ccccc4c(=O)[nH]3)CC2)c(C)c1	1.1	-10.3% (inactive)
CC(=O)Nc1ccc(NS(C)(=O)=O)cc1	0.891	10.9% (inactive)

SMILES	activation factor	activity change, negative = activation
Cc1cccc(C2=NN(c3ccccc3)[C@H](CO)[C@H]2c2ccc(Cl)cc2)c1	1.89	-89.3% (inactive)
CS(=O)(=O)Nc1ccccc1C(=O)c1ccccc1	1.04	-3.7% (inactive)
O=C(NCC1CCN(Cc2ccccc2F)CC1)Nc1cccc(Br)c1	2.05	-105% (active)
O=C(Nc1nc2ccc(S(=O)(=O)N3CCCCC3)cc2s1)C1CCCO1 (configuration not stated)	0.96	4.05% (inactive)
CCS(=O)(=O)Nc1ccc(C(=O)OC)cc1	0.912	8.8% (inactive)
S=C(Nc1ccc(Cl)c(Cl)c1)NC1CCN(Cc2ccccc2)CC1	1.63	-62.7% (inactive)
Cc1ccccc1NC1=C(Cl)C(=O)OC1OC(C)C (configuration not stated)	0.976	2.45% (inactive)
C[C@]12c3[nH]c4ccc(Cl)cc4c3CCN1C(=O)[C@@H](CC(=O)NCc1cccc(C(F)(F)F)c1)C[C@@H]2C(=O)N1CCCCC1	1.26	-26.2% (inactive)
Cc1ccc(C)c(CN2CCC(CNC(=O)Nc3ccc(C)c(C)c3)CC2)c1	2.21	-121% (active)
CCOC(=O)C1=CNS(=O)(=O)NC1c1ccc(C)cc1 (configuration not stated)	0.96	4.05% (inactive)
Cc1c(Cl)cccc1NC(=S)NCc1ccccc1	1.04	-4% (inactive)
Cc1ccc(C)c(CN2CCC(CNC(=O)Nc3ccc(Cl)cc3)CC2)c1	2.23	-123% (active)
Cc1cc(C)c2c(n1)sc1c(=O)[nH]c(SCc3ccccc3)nc12	0.801	19.9% (inactive)
O=C(Cc1c[nH]c2ccccc12)Nc1nc2ccccc2[nH]1	0.845	15.5% (inactive)
COc1ccc(CCNC(=O)c2cc(-c3cc(Cl)cc(Cl)c3)oc2C)cc1	2.07	-107% (active)
S=c1[nH]nc(CSc2nc3ccccc3s2)n1Cc1ccccc1	1.1	-10.1% (inactive)
C=CCNC(=O)/C(=C/c1ccco1)NC(=O)c1ccc(Br)o1	0.906	9.4% (inactive)
COc1cccc(NC(=O)Nc2ccc(C)c(Cl)c2)c1	2.17	-117% (active)
O=C(Nc1ccc(Cl)cc1)Nc1ccc(Cl)c(Cl)c1	2.27	-127% (active)
COc1ccc(OC)c(NC2=NC3(CCCCC3)N=C(N)N2)c1	1.17	-16.5% (inactive)
FC(F)(F)c1ccc(NC(=S)NCc2ccccc2)cc1	1.41	-41% (inactive)
O=C(Nc1ccc(Cl)cc1)NC1CCCCC1Cc1ccco1 (configuration not stated)	2.11	-111% (active)
CCCC(=O)NC(=S)Nc1ccccc1C(F)(F)F	0.974	2.55% (inactive)
C[C@@H]1CN([C@H](C)CO)C(=O)c2cc(NC(=O)Nc3cccc4ccccc34)ccc2O[C@H]1CN(C)Cc1ccc(C(F)(F)F)cc1	2.2	-120% (active)
